Source: PubChem BioAssay
D2 PAM-1 = HTS Assay for Positive Allosteric Modulators of the Human D2 Dopamine Receptor: Primary Screen for Potentiators | D(2) dopamine receptor (Homo sapiens), P14416 | HEK293 T-REx D2, calcium flux, EC20 dopamine potentiation | potentiation, % at 10 µM | hit rate 0.34% among 340,000 | AID 485347, 2010;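 active means potentiation over 3 SD above the plate norm, cut at about 30% in these data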; further: 0% is about no effect
Target sequence (P14416 whole entry, looked up): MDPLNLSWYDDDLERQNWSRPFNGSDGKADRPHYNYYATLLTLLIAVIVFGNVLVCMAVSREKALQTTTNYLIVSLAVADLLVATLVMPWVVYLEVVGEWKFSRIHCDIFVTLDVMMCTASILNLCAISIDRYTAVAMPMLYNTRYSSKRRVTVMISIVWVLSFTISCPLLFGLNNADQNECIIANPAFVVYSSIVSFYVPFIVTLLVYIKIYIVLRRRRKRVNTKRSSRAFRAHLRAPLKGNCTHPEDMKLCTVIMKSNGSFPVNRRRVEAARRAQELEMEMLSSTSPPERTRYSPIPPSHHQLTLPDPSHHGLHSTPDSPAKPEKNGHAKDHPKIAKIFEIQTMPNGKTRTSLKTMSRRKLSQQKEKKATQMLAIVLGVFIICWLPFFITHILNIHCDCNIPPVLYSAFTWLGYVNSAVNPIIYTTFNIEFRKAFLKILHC
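Potentiation of an EC20 dopamine calcium response is measured in a force-coupled, tetracycline-inducible Hek293 Trex D2 line. Compound-only kinetic reads over 180 s flag agonists before dopamine addition.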
D2 PAM-2 = Beta-Arrestin HTS for Positive Allosteric Modulators of the Human D2 Dopamine Receptor: Potentiators | D(2) dopamine receptor (Homo sapiens), P14416 | DiscoveRx D2 beta-arrestin cells, luminescence, 90 min; 100% = 57 uM dopamine signal | potentiation, % (test concentration not listed) | hit rate 0.23% among 360,000 | AID 624464, 2012; in the data active means potentiation above about 50%
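PathHunter D2 cells, attached overnight at 37 deg C, received compound in DMSO plus dopamine at EC20 (50 nM final) for 90 min at 37 deg C. Beta-arrestin recruitment was read as luminescence after 1 h with detection reagent at ambient temperature.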
D2 antagonist = HTS Assay for Allosteric Antagonists of the Human D2 Dopamine Receptor: Primary Screen for Antagonists. HEK293 TREx D2 cells, calcium flux, dopamine EC80. inhibition, % at 10 µM. hit rate 2% among 340,000; in the data active means inhibition above about 30%; inactive means below that, where a call was filed; further: 0% is about no effect
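Overnight-induced (tetracycline, 30 C) HEK293 T-REx cells carrying force-coupled D2 receive a no-wash calcium dye, then compound, then EC80 dopamine at 180 s; signals are read kinetically throughout.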
D2 ag-1 = Beta-Arrestin HTS for Positive Allosteric Modulators of the Human D2 Dopamine Receptor: Agonists | D(2) dopamine receptor (Homo sapiens), P14416 | DiscoveRx PathHunter D2 beta-arrestin, luminescence, 90 min; 100% = 57 uM dopamine signal | activation, % (test concentration not listed) | hit rate 0.084% among 360,000; in the data active means activation above about 40%
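DiscoveRx PathHunter D2 beta-arrestin cells (2,100/well) attached overnight, then compound-stimulated 90 min at 37 C in HBSS/10 mM HEPES/0.1% Tween-20 buffer; beta-galactosidase complementation read by luminescence after 1 h at ambient temperature. Dopamine 57 uM final (EC100) as control.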
D2 ag-2 = HTS Assay for Allosteric Agonists of the Human D2 Dopamine Receptor: Primary Screen for Agonists | D(2) dopamine receptor (Homo sapiens), P14416 | HEK293 T-REx D2 cells, calcium flux agonist mode | activation, % at 2 µM | hit rate 0.53% among 340,000 | AID 485358, 2010;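 active means activation over 3 SD above normal in the single-dose calcium agonist read, cut at about 30% in these data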; further: 0% is about no effect
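Agonism is scored from calcium flux in a force-coupled, inducible HEK293 cell line expressing D2, read kinetically for 180 s after compound addition against dopamine controls.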
* marks the source's active call; other numbers are inactive results; ? = inconclusive; . = no result shown. Only some compounds are listed: those with a hit (about 2.4% of all), similar ones and a draw of the others.

SMILES	D2 PAM-1	D2 PAM-2	D2 antagonist	D2 ag-1	D2 ag-2
CCCCn1c(S(=O)(=O)O)nc2ccccc21	-4	2	33*	5	-1
CCCCCCSc1ccc(-c2nc3ccc(C)cn3c2NCc2ccccc2)cc1	-6	-4	34*	-2	0
Fc1ccc(N2CCN(c3nc4ccccc4c4nc(-c5cccnc5)nn34)CC2)cc1	0	.	.	.	2
CCc1ccc(C2(O)CC(C(F)(F)F)=NN2C(=O)Cc2ccc([N+](=O)[O-])cc2)cc1 (configuration not stated)	-5	-12	33*	-3	0
CCN(CC)c1cc2c(cc1F)c(=O)c(S(=O)(=O)c1ccc(OC)cc1)cn2CC	7	.	.	.	-1
Cc1cc(C)cc(C(=O)O/N=C(\N)c2ccc(Br)cc2)c1	4	64*	35*	?	0
CCCc1cc(=O)n2nc(N3CCC(C(=O)Nc4c(F)c(F)c(F)c(F)c4F)CC3)sc2n1	-1	-4	38*	3	1
CC1CCN(c2oc(-c3cccs3)nc2S(=O)(=O)c2ccc(Cl)cc2)CC1	-10	.	.	.	-1
COc1ccc(N2CCN(C3CCCN(Cc4ccc(F)cc4)C3)CC2)cc1 (configuration not stated)	-5	-24	-16	1	0
COc1ccc(CNCCC(c2ccc3c(c2)OCO3)c2ccccc2OC)cc1 (configuration not stated)	-33	.	.	.	2
COc1ccc(-n2cc(CNCCc3cscn3)c(-c3ccccc3Cl)n2)cc1	-21	-22	48*	1	0
COc1cc(NC(=O)CCCn2c(=O)oc3ccccc32)cc(OC)c1	.	-9	.	-1	.
Cc1ccc(Cl)cc1NCc1nnc2n1CCCCC2	13	.	.	.	0
COc1cccc(CN2CCc3ccc(NC(=O)CCc4ccc(C)cc4)cc3C2)c1O	-20	-41	31*	-7	0
COc1ccc(Nc2oc(-c3cccs3)nc2C#N)cc1	11	62*	-8	8	0
CCOC(=O)c1ccc(CN2C(=O)c3ccccc3S2(=O)=O)cc1	9	2	-16	-7	2
CC(C)[C@@H](C(=O)OCC(=O)Nc1ccc2c(c1)OCO2)N1C(=O)c2ccccc2C1=O	1	-15	46*	1	-1
O=[N+]([O-])c1ccc(N2CCN(CCO)CC2)cc1NCc1ccco1	-22	-40	34*	-4	-1
CCCn1c(SCC(=O)NCCc2ccccc2)nnc1-c1cccnc1	.	-20	.	-1	.
O=C(NCc1cccnc1)c1ccc(-c2ccc(Cl)cc2)o1	-17	-17	-19	3	0
CCOc1ccc(/C=N/NC(=O)c2cc3c(OC)cc(OC)c(OC)c3[nH]2)cc1	-20	-2	56*	11	0
COc1ccccc1NC(=O)c1nnn(CC(=O)Nc2cccc(SC)c2)c1N	35*	-11	-6	-2	-1
COc1ccccc1-[n+]1c(C)cc(/C=C2\Sc3ccccc3N2C)cc1C	16	-36	-16	-8	89*
COc1ccc([C@H]2[C@H](C(=O)C(C)(C)C)N3N=Cc4ccccc4C3[C@]23N=C(c2ccccc2)OC3=O)cc1OC (some centres not stated)	-1	58*	24	7	1
CC(C)C[C@H](NC(=O)N1CCN(c2ccccc2)CC1)C(=O)O	.	0	.	2	.
SMILES	D2 PAM-1	D2 PAM-2	D2 antagonist	D2 ag-1	D2 ag-2
CC(C)(O[C@@H]1O[C@H](CO)[C@@H](O)[C@H](O)[C@H]1O)[C@H]1Cc2cc3ccc(=O)oc3cc2O1	-7	-5	-10	-4	1
Cc1ccc(C(c2sc3nc(-c4ccco4)nn3c2O)N2CCN(Cc3ccccc3)CC2)cc1 (configuration not stated)	1	.	.	.	-1
COc1ccc(Nc2nc(N)nc(CSc3nnc(N)s3)n2)cc1	-7	-5	38*	1	-1
Cc1ccc(S(=O)(=O)NCCC(=O)NCc2cccnc2)cc1	.	4	.	6	.
CC1CC1c1ccc(/C=C(\C#N)C(=O)Nc2ccc(Cl)cc2)o1 (configuration not stated)	-25	-35	76*	-3	0
CCOC(=O)Cn1c(=O)c2c(nc(N3CCOCC3)n2C)n(C)c1=O	1	-3	39*	0	0
